# In the library only some 19% were active in any assay of this set; here they are far more common.
# IL1B secr inh: inflammasome signaling inhibition, IL-1 beta readout | THP-1 LPS/ATP IL-1B secretion, AlphaLISA, 16 h; hits give low values | activity change, % at 57.5 µM | 4.7% of 360,000 active; in the data active = activity change below about -50%; inconclusive = mostly about -30% to -49%
#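 Secreted IL-1B measured by AlphaLISA bead assay after 16 h compound exposure of THP-1 cells; compounds (final up to 57.5 uM) added 1 h before LPS (250 ng/mL) and ATP (1.25 mM) stimulation; lower signal means less secretion.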
# HT1080NT lethal: kills 2HG-producing HT-1080-NT fibrosarcoma cells; HT-1080-NT fibrosarcoma viability, CellTiter-Glo ATP luminescence, 48 h; Potency, µM (doses to about 46.1 µM), inactives show top-dose activity, negative = less viability, hits mostly cytotoxic; 1.6% of 360,000 active; AID 686970;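 also: NT is the 2HG producing partner of a matched IDH1 knockdown line; potency is read from the fitted curve at half-maximal effect; 0% = DMSO-treated cells and -100% = media-only wells without cells; nearly all actives have a fitted effect of over 55% in size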
#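 Viability by CellTiter-Glo luminescence after 48 h compound exposure at 37C of HT-1080-NT cells (750/well, RPMI, 5% FBS). % activity scaled between DMSO wells and medium-only wells, then curve-fitted and categorized by curve class.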
# HT1080 IDH1KD tx: toxicity to HT-1080 IDH1 knockdown cells (counter line). HT-1080 IDH1 knockdown viability, ATP luminescence, 48 h. Potency, µM (titrated, usually from 46.1 µM), without a hit: at the top dose activity, negative = toxicity, hits mostly cytotoxic. 2% of 360,000 active;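 also: potency is read from the fitted curve at half-maximal effect; 0% = DMSO wells and -100% = cell-free medium wells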
#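 Viability of IDH1-knockdown HT-1080 fibrosarcoma cells was assessed by CellTiter-Glo after 48 h at 37 °C with titrated compound; concentration-effect curves were classified by fit quality and response size.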
# DT40 TDP1 no CPT: qHTS for Inhibitors of human tyrosyl-DNA phosphodiesterase 1 (TDP1): qHTS in cells in absence of CPT | DT40 Tdp1-/- hTDP1 cells, no CPT, ATP luminescence, 48 h | Potency, µM (doses to about 46.2 µM), without a hit: at the highest dose activity change, negative = growth inhibition, actives largely listed as inhibitors | 15% of 420,000 active | AID 686978, 2013; also: potency is read from the fitted curve at half-maximal effect; nearly all actives have a fitted effect of over 55% in size
#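 Cells were dispensed at 400 per well, compounds added by pin tool, plates incubated ≥48 hr at 37 °C, then CellTiter-Glo added for 30 min at room temperature before luminescence reading. Line: DT40 Tdp1-/- complemented with hTDP1; camptothecin omitted.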
# TDP1 cell CPT: DT40-hTDP1 cell growth loss with CPT | chicken DT40 Tdp1-/-;hTDP1 cells + 20 nM CPT, ATP luminescence, 48 h | AID 686979 | Potency, µM (series often up to 46.2 µM), for inactives: top-dose activity change, negative = growth inhibition, hits mostly inhibitors | 12% of 420,000 active; also: potency is read from the fitted curve at half-maximal effect; nearly all actives have a fitted effect of over 55% in size
#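 Chicken DT40 Tdp1-/- cells stably complemented with human TDP1 were seeded at 400 cells/well in medium containing 20 nM camptothecin, exposed to pin-transferred compounds, and grown at 37 °C for at least 48 hr. Viability was read as ATP luminescence.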
# ELG1 repair inh: inhibitors of ELG1-dependent DNA repair in HEK293T cells; HEK293T ELG1-luciferase reporter, luminescence, 16 h; DNA damage induced by 5-fluorouridine; Potency, µM (highest dose often 46.1 µM), inactives show at the highest dose activity change, negative = inhibition, most hits filed as inhibitors; 2.3% of 330,000 active; AID 504467; also: potency is read from the fitted curve at half-maximal effect; nearly all actives have a fitted effect of over 55% in size
#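 Overnight (16 hr) co-exposure of 2,000 cells/well to 5-fluorouridine and compound at 37 °C preceded detection. Luciferase was quantified via ONE-Glo luminescence; loss of signal denotes inhibition.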
# The depositor's hits bear a star; ? = inconclusive; . = not tested or not shown; [ ] = another dose, or the depositor's remark. Unless noted, calls follow the shape of the dose curve; as a rule, active = well fitted curve in the direction sought with a large enough effect; inconclusive = small, poorly fitted or top-dose-only effect, or another doubt; inactive = no such curve, though single readings can be large; an effect the other way counts as inactive or inconclusive. Unless noted, % is scaled to controls: 0 for no effect and ±100 for the full control effect.
SMILES,IL1B secr inh,HT1080NT lethal,HT1080 IDH1KD tx,DT40 TDP1 no CPT,TDP1 cell CPT,ELG1 repair inh
CCc1nc2sc(C(C)=O)c(N)c2c2c1CCCC2,-2,-2%,0%,15µM*,?,-1%
Clc1ccc(Nc2ncnc3ccc(Br)cc23)cc1,-9,?,?,15µM*,10µM*,?
O=C1CC(C(=O)N2CCc3ccccc32)CN1c1cccc(C(F)(F)F)c1 (stereo unspecified),0,11%,-1%,-28%,-18%,13%
COC(=O)c1ccc2cc(C)cc(C)c2n1,23,13%,15%,-11%,-6%,.
CCNc1ncc2nc(-c3ccc(OC)cc3)c(=O)n(CCC#N)c2n1,.,.,.,6%,15%,.
Cc1nc2ccc(C(=O)N3CCc4c(cnc(C)c4CNC(=O)/C=C/c4cccs4)C3)cc2nc1C,.,.,.,-17%,16%[9.04 µM],.
CC1CCCCN1c1ncnc2ccccc12 (stereo unspecified),-25,18µM*,1%,10µM*,23µM*,?
O=C(c1ccc(CSc2nc3ccncc3n2Cc2cccc(F)c2)cc1)N1CCCCCC1,.,.,.,16µM*,?,.
O=C(Nc1ccccc1)c1ccc(NC2CCCCC2)c(S(=O)(=O)N2CCOCC2)c1,-52*,-2%,-12%,?,?,15µM*
Cn1c(CCn2ccccc2=O)nc2cc(NC(=O)COc3ccccc3)ccc21,-5,-3%,0%,-10%,-10%,?
COCCn1c(SCC(=O)Nc2ccc(OC)c(S(N)(=O)=O)c2)nc2ccccc2c1=O,-13,-13%,-5%,-22%,7%,.
O=C1CCCC/C=C\C[C@H](CC(=O)N(CCO)Cc2ccccc2)C(=O)N[C@@H](c2ccccc2)CO1,26,14%,15%,-22%,?,-4%
CC(C)(C)c1ccc(OCC(=O)Nc2ccc(S(=O)(=O)Nc3ncccn3)cc2)cc1,.,.,.,-7%,-12%,.
COc1cc(OC)c2c(-c3ccccc3)cc(=O)oc2c1C(CC(=O)N1CCN(c2ccccc2)CC1)c1ccc2c(c1)OCO2 (stereo unspecified),.,.,.,.,.,9%
O=C(NCc1ccc(F)cc1)OC1CC2CC1[C@H]1CCCCN1C2=O (stereo partly specified),5,8%,9%,-16%,-9%,.
Cc1nc(-c2ccncc2)nc(NCCNc2ncccc2C(F)(F)F)c1Cl,-18,13%,6%,7.3µM*,12µM*,-22%
COc1ccc(-c2[nH]c3ccccc3c2SCCNC(=O)c2ccc(S(=O)(=O)N(C)C)cc2)cc1,.,.,.,2.6µM*,3.3µM*,.
CC1Cc2ccccc2N1c1ncnc2nc[nH]c12 (stereo unspecified),-11,1%,2%,23µM*,?,-19%
CCCCCCN1CC(O)=C(c2ccccc2)C1=N,10,10%,12%,-1%,-4%,18%
CCOc1ccccc1CN1C(=O)c2ccccc2C1C(=O)NC1CCCCCC1 (stereo unspecified),.,.,.,?,-26%,.
Cc1cc(-c2ccc(S(=O)(=O)Nc3ccccc3C)cc2)on1,.,.,.,4.6µM*,5.2µM*,.
COc1cc(CN(C(=O)c2ccco2)c2ccc(C)cc2)ccc1O,-15,-2%,-10%,-16%,-8%,9%
Brc1ccc2[nH]c3c(NCc4ccccn4)ncnc3c2c1,.,?,16µM*,?,?,?
O=C(CSc1nnc2n(C3CCCC3)c(=O)c3ccccc3n12)N1CCCCCC1,-10,-20%,-24%,23µM*,21µM*,?
CC(C)Nc1ccc(-c2nc(-c3ccco3)no2)cc1[N+](=O)[O-],.,.,.,16µM*,?,.
SMILES,IL1B secr inh,HT1080NT lethal,HT1080 IDH1KD tx,DT40 TDP1 no CPT,TDP1 cell CPT,ELG1 repair inh
COc1cc(CC(=O)N2c3ccccc3N=C(c3ccccc3)C2C(=O)NCc2ccccc2)cc(OC)c1 (stereo unspecified),-14,-15%,-14%,?,?,.
CC(C)CN(CCNC(=O)c1cc(-c2cccs2)nc2ccccc12)CC(C)C,.,.,.,?,3%,.
CCN(CC(=O)NCCN1CCOCC1)S(=O)(=O)c1ccc(F)cc1,-1,22%,18%,-4%,-7%,1%
Cc1ccc(S(=O)(=O)CNC(=S)c2cccc(Cl)c2)cc1,-9,5%,-29%,?,-9%,-9%
COCCNC(=O)Cn1c(=O)n(CCCCCC(=O)NCc2ccccc2Cl)c(=O)c2sccc21,.,.,.,-28%,?,.
COc1cc(C(=O)N2CCCc3ccccc32)cc(OC)c1OC,35,?,?,21µM*,18µM*,?
CCCO/N=C1/C(=O)N(c2ccccc2)c2ccccc21,?,-4%,-5%,23µM*,13µM*,8%
CCCC[n+]1ccn(-c2nc3c([N+](=O)[O-])cccc3n2C)c1,9,0%,1%,?,-20%,5%
COc1ccccc1CNC(=O)CSc1nnc(C)c2c(C)n(-c3ccccc3)nc12,.,.,.,23µM*,21µM*,.
CC(=O)Nc1ccc(S(=O)(=O)NCC2CCC(C(=O)NCCc3ccc(C)cc3)CC2)cc1 (stereo unspecified),.,.,.,-10%,-3%,.
c1ccc(Cn2c(CNc3nc4ccccc4n3CCN3CCCCC3)nc3ccccc32)cc1,-51*,21µM*,23µM*,?,?,?
COc1cc(C(=O)NCCOc2cc(C)cc(C)c2)c(Br)c(OC)c1OC,11,?,-21%[9.24 µM],?,16µM*,-26%
COc1ccc(CCN(C(=O)C(F)(F)F)C(C(=O)NC2CCCC2)c2cccs2)cc1OC (stereo unspecified),-20,-20%,-10%,1.8µM*,7.3µM*,-11%

# Assay outcomes: PubChem, National Center for Advancing Translational Sciences (NCATS)
